Measured values published in PubChem BioAssay (NCATS).
Inconclusive results are not listed. Unmarked numbers belong to inactive results. Activity calls are given as the source filed them. Unless noted, the call rests on the fitted dose curve.

molecular target: Peroxisome proliferator-activated receptor gamma (Homo sapiens) (UniProt P37231); experiment: qHTS assay for small molecule antagonists of peroxisome proliferator-activated receptor gamma signaling (AID 588537; active means well fitted inhibition curve with a large enough effect in the signal ratio, with a control signal flat, not every such curve was filed as active; the % refers to the signal ratio; further: potency means the concentration at half of the fitted maximal effect;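 on activity, negative = inhibition: reporter cells co-stimulated with 50 nM rosiglitazone agonist during compound treatment; % of control where 0% means no effect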); details: HEK293 PPARg-UAS-bla, beta-lactamase ratio, antagonist mode; series mostly up to 76.8 µM; activity, negative = inhibition: at the top concentration
Sequence (P37231 whole entry, looked up): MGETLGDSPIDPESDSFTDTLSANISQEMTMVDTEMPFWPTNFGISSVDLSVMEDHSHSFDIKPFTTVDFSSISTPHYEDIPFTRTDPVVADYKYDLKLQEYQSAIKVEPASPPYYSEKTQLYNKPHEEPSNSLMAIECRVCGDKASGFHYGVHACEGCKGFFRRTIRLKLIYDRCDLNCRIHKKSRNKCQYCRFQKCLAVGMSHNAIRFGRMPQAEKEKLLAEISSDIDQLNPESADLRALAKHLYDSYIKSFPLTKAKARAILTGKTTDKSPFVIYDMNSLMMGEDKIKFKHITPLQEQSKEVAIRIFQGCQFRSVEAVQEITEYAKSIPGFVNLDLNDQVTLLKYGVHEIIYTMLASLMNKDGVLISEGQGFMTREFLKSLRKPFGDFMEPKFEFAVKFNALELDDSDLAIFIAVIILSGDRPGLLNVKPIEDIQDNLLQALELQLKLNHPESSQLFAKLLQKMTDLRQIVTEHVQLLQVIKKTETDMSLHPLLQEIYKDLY
In short: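 Read-out: CCF4 fluorescence (ex 405, em 460/530 nm) after 2 h at RT. Cells were HEK293 carrying a UAS-bla reporter and treated 16 h at 37 C with compound plus rosiglitazone (50 nM final). Normalized to rosiglitazone and DMSO.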

Row | Structure (SMILES) | activity, negative = inhibition [%] | Potency
1 | CC/C(=N\OC/C=C/Cl)C1=C(O)CC(C2CCOCC2)CC1=O (stereo not given) | 1.85 | 
2 | COc1cc(OC)nc(Sc2cccc(Cl)c2C(=O)O)n1 | 6.34 | 
3 | ClC1=C(Cl)C2(Cl)C3C4OC4C(Cl)C3C1(Cl)C2(Cl)Cl (stereo not given) | 0.616 | 
4 | N#Cc1c[nH]cc1-c1cccc2c1OC(F)(F)O2 |  | 31.6 µM (active)
5 | CNC(=O)O/N=C(\C)SC | -16 | 
6 | CCc1cnc(C2=NC(C)(C(C)C)C(=O)N2)c(C(=O)O)c1 (stereo not given) | -5.58 | 

molecular target: Vitamin D3 receptor (Homo sapiens) (UniProt P11473); experiment: qHTS assay for small molecule antagonists of vitamin D receptor signaling (AID 588541); details: HEK293T VDR-UAS-bla, beta-lactamase ratio, antagonist mode; series mostly up to 76.7 µM; activity change, negative = inhibition: at the top concentration;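 further: receptor activated by calcitriol during compound treatment; on the % scale 0 is the no-effect control and ±100 the full control effect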
Sequence (P11473 whole entry, looked up): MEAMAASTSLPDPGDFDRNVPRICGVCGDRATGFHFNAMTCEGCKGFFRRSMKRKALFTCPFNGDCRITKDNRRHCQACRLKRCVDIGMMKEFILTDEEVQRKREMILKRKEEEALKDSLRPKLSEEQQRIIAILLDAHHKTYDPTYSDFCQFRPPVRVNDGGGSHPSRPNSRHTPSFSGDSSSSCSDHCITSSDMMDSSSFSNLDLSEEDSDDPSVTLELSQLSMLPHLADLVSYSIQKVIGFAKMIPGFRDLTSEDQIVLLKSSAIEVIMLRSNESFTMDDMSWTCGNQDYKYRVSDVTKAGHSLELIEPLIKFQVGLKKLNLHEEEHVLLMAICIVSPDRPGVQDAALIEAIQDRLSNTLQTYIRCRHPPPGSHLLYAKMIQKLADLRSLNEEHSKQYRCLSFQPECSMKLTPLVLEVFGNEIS
In short: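 VDR-UAS-bla HEK293T cells in 2% charcoal-stripped FBS were stimulated with 1-alpha,25-dihydroxyvitamin D3 (3 nM final) plus compound for 16 h at 37 C. The beta-lactamase CCF4 readout was normalized to 50 nM agonist and DMSO, and Hill fits gave IC50.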

Row | Structure (SMILES) | activity change, negative = inhibition [%]
7 | CC/C(=N\OC/C=C/Cl)C1=C(O)CC(C2CCOCC2)CC1=O (stereo not given) | 1.17
8 | S=C(S)NCCNC(=S)S | 0.512
9 | COc1cc(OC)nc(Sc2cccc(Cl)c2C(=O)O)n1 | 7.6
10 | ClC1=C(Cl)C2(Cl)C3C4OC4C(Cl)C3C1(Cl)C2(Cl)Cl (stereo not given) | 12.9
11 | S=C([S-])NCCNC(=S)[S-].S=C([S-])NCCNC(=S)[S-].[Mn+2].[Zn+2] | -27.1
12 | c1ccc2c(c1)oc1ccccc12 | -5.49
13 | CC(C)(C)OOC(C)(C)CCC(C)(C)OOC(C)(C)C | 6.49
14 | CNC(=O)O/N=C(\C)SC | 0.0541
15 | CCc1cnc(C2=NC(C)(C(C)C)C(=O)N2)c(C(=O)O)c1 (stereo not given) | -9.14
